# Several values for one entry are separate records, joined by “and”; a condition that tells them apart may be missing. Equal values may be shown once. Results filed as inconclusive are left out. A structure can be active in one record and inactive in another. Activity calls are given as the source filed them. Rule for the calls, unless noted: active = hit-call score of the fitted dose curve at least 0.9, where 1 is the maximum; inactive = score below 0.9.
# How the values were obtained:
# [1] = target: Paired box protein Pax-6 (Homo sapiens) (UniProt P26367); assay: ATG_Pax6_CIS: Attagene CIS-FACTORIAL HepG2 Assay for human Paired Box 6 (PAX6) (AID 2282956); conditions: HepG2 CIS-FACTORIAL PAX6 reporter transcription, RNA readout; actives raise or lower the signal
# Method in brief: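 Values derive from bidirectional curve fitting of reporter mRNA signal relative to DMSO. HepG2 cells bearing transfected cis-regulated MRTUs were exposed for 24 h; transcripts were read by RT-PCR and capillary electrophoresis.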
# [2] = ATG_PXRE_CIS: Attagene CIS-FACTORIAL HepG2 Assay for human Pregnane X Receptor Element (PXRE) (AID 2282957); conditions: HepG2 Attagene CIS-FACTORIAL PXRE reporter, mRNA; actives raise or lower the signal
# Method in brief: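 Endogenous transcription factor activity in HepG2 was gauged through induction of reporter mRNA driven by a cis-regulating promoter element, sampled 24 h post-treatment. Activity was fitted in both directions against DMSO negative control.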
# [3] = ATG_PPRE_CIS: Attagene CIS-FACTORIAL HepG2 Assay for human Peroxisome Proliferator-activated Response Element (PPRE) (AID 2282958); conditions: HepG2 PPRE cis-element reporter, Attagene transcription factor profiling; actives raise or lower the signal
# Method in brief: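 DMSO served as negative control and baseline for bidirectional curve fitting. Signal came from PPRE-regulated reporter mRNA in HepG2 cells, measured 24 h post-dosing by RT-PCR, 6-FAM primer extension and capillary electrophoresis.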
# [4] = ATG_RORE_CIS: Attagene CIS-FACTORIAL HepG2 Assay for human RAR-related Orphan Receptor Element (RORE) (AID 2282959); conditions: HepG2 Attagene cis-factorial RORE reporter, mRNA; actives raise or lower the signal
# Method in brief: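 Transfect HepG2 with MRTUs; treat 24 h; extract RNA; RT with oligo(dT); PCR with reporter-specific primers; 6-FAM primer extension; HpaI digest 2 h at 37 C; capillary electrophoresis. Fit vs DMSO, bidirectional.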
# [5] = ATG_Sox_CIS: Attagene CIS-FACTORIAL HepG2 Assay for human SRY-box transcription factor (SOX) (AID 2282960); conditions: HepG2 Attagene cis-factorial SOX reporter, mRNA; actives raise or lower the signal
# Method in brief: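 Fluorescence-labelled cDNA fragments from reporter transcripts, sized by CE, give the signal. Cells: HepG2, transiently transfected with cis-regulated reporter units. Exposure 24 h; DMSO negative control; bidirectional curve fitting.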
# [6] = target: Transcription factor Sp1 (Homo sapiens) (UniProt P08047); assay: ATG_Sp1_CIS: Attagene CIS-FACTORIAL HepG2 Assay for human Specificity Protein 1 (Sp1) (AID 2282961); conditions: HepG2 Sp1 cis-reporter transcription, actives raise or lower the signal
# Method in brief: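 Chemicals are dosed onto HepG2 cells transfected with multiple cis-promoter reporter constructs, and after 24 h reporter RNA is reverse-transcribed, PCR-amplified and resolved by capillary electrophoresis for fluorescence quantitation; activity is scored up or down against DMSO.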
# [7] = target: Signal transducer and activator of transcription 3 (Homo sapiens) (UniProt P40763); assay: ATG_STAT3_CIS: Attagene CIS-FACTORIAL HepG2 Assay for human Signal Transducer and Activator of Transcription 3 (STAT3) (AID 2282963); conditions: HepG2, Attagene cis-factorial STAT3 reporter transcription; actives raise or lower the signal
# Method in brief: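 Uses human liver HepG2 transiently carrying cis-regulated reporter transcription units. Following 24 h dosing, reporter mRNA induction was detected by RT-PCR and capillary electrophoresis, analysed bidirectionally versus DMSO.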
# [8] = ATG_TA_CIS: Attagene CIS-FACTORIAL HepG2 Assay for human TA Basal Promoter (AID 2282964); conditions: HepG2 Attagene CIS-factorial TA basal promoter reporter; actives raise or lower the signal
# Method in brief: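 Read-out: fluorescent reporter-transcript fragments resolved by capillary electrophoresis after RT-PCR and HpaI digestion. Source: HepG2 cells carrying transiently transfected multi-reporter cis constructs, treated 24 h. Endpoint fitted bidirectionally relative to DMSO.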
# [9] = ATG_TAL_CIS: Attagene CIS-FACTORIAL HepG2 Assay for human TAL Basal Promoter (AID 2282966); conditions: HepG2 Attagene cis-factorial TAL promoter reporter; actives raise or lower the signal;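 note: background control endpoint measuring basal TAL promoter reporter mRNA not a specific factor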
# Method in brief: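 Endogenous transcription-factor activity is sensed in HepG2 cells through transfected cis-promoter reporter constructs. After 24 h dosing, reporter transcripts are quantified by RT-PCR and capillary electrophoresis. Gain or loss of signal is fitted relative to DMSO.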
# [10] = ATG_TGFb_CIS: Attagene CIS-FACTORIAL HepG2 Assay for human Transforming Growth Factor (TGF) (AID 2282967); conditions: HepG2 Attagene CIS TGFb reporter, mRNA transcription; actives raise or lower the signal
# Method in brief: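 Transient MRTU transfection of HepG2 (FuGene 6). Dose 24 h. TriZol RNA, oligo(dT) RT, PCR, 6-FAM primer extension, HpaI cut, CE. Bidirectional fit, DMSO = baseline.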
# [11] = ATG_VDRE_CIS: Attagene CIS-FACTORIAL HepG2 Assay for human Vitamin D Receptor Element (VDRE) (AID 2282968); conditions: HepG2 VDRE cis-reporter transcription, actives raise or lower the signal
# Method in brief: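 Transfected HepG2 reporter cells, chemical treatment 24 h. RNA isolated, cDNA amplified with reporter-specific primers, products analysed by capillary electrophoresis. Endpoint fitted in both directions versus DMSO.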
# [12] = target: Nuclear receptor subfamily 1 group I member 3 (Homo sapiens) (UniProt Q14994); assay: ATG_CAR_TRANS: Attagene TRANS-FACTORIAL HepG2 Assay for human Constitutive Androstane Receptor (CAR) (AID 2282969; active = hit-call score of the fitted dose curve at least 0.9, where 1 is the maximum;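 note: activators raise reporter mRNA above DMSO so AC50 marks induction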); conditions: HepG2 Attagene TRANS-FACTORIAL CAR reporter
# Method in brief: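 Steps: transient transfection of HepG2 with multiple GAL4-UAS reporter units; 24 h compound incubation; RNA isolation, RT-PCR, 6-FAM primer extension, HpaI digest; capillary electrophoresis. Gain-of-signal relative to DMSO negative control.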
# [13] = target: Estrogen receptor (Homo sapiens) (UniProt P03372); assay: ATG_ERa_TRANS: Attagene TRANS-FACTORIAL HepG2 Assay for human Estrogen Receptor alpha (ERa) (AID 2282970; active = hit-call score of the fitted dose curve at least 0.9, where 1 is the maximum); conditions: HepG2 Attagene TRANS ERa GAL4 reporter, mRNA
# Method in brief: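 Transfected HepG2 cells carrying GAL4-UAS-driven reporter units were dosed for 24 hours. Total RNA was reverse-transcribed, reporter sequences PCR-amplified, FAM-labelled, HpaI-digested and resolved by capillary electrophoresis. Increases over DMSO control defined activity.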
# [14] = target: X-box-binding protein 1 (Homo sapiens) (UniProt P17861); assay: ATG_Xbp1_CIS: Attagene CIS-FACTORIAL HepG2 Assay for human X-box Binding Protein 1 (XBP1) (AID 2282972); conditions: HepG2 XBP1 cis-element reporter, Attagene multiplex; actives raise or lower the signal
# Method in brief: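 Human hepatoma HepG2, cis-element reporter system, 24 h treatment; mRNA quantified by RT-PCR/CE fluorescence; fit relative to DMSO.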
# [15] = ATG_M_19_TRANS: Attagene TRANS-FACTORIAL HepG2 Assay for M19 Transcription Factor (Internal Marker) (AID 2282974; active = hit-call score of the fitted dose curve at least 0.9, where 1 is the maximum); conditions: HepG2 Attagene TRANS-FACTORIAL M19 internal marker reporter
# Method in brief: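 Multiplexed TRANS format: HepG2 liver cells bearing transient GAL4-UAS reporter units, chemical treatment 24 h, reporter transcripts quantified by RT-PCR plus capillary electrophoresis. DMSO defines baseline.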
# [16] = ATG_SREBP_CIS: Attagene CIS-FACTORIAL HepG2 Assay for human Sterol Regulatory Element Binding (SREBP) (AID 2282962); conditions: HepG2 Attagene cis-factorial SREBP reporter, mRNA; actives raise or lower the signal
# Method in brief: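 Values derive from bidirectional curve fitting with DMSO as baseline. The underlying measurement is reporter mRNA from cis-element-regulated units in transiently transfected HepG2, quantified by RT-PCR and capillary electrophoresis after 24 h exposure.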
# [17] = ATG_TCF_b_cat_CIS: Attagene CIS-FACTORIAL HepG2 Assay for human T-Cell-Factor with beta-catenin (TCF/b-cat) (AID 2282965); conditions: HepG2 TCF/beta-catenin cis-reporter transcription, actives raise or lower the signal
# Method in brief: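 In this cis-format system, transfected HepG2 cells report endogenous transcription factor activity. Readout after 24 h exposure is reporter transcript abundance from RT-PCR and capillary electrophoresis, analysed for gain or loss of signal versus DMSO.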
# [18] = target: Steroid hormone receptor ERR1 (Homo sapiens) (UniProt P11474); assay: ATG_ERRa_TRANS: Attagene TRANS-FACTORIAL HepG2 Assay for human Estrogen-Related Receptor alpha (ERRa) (AID 2282971; active = hit-call score of the fitted dose curve at least 0.9, where 1 is the maximum); conditions: HepG2 Attagene TRANS reporter, ERRa transactivation
# Method in brief: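 HepG2 cells were transiently transfected with multiple GAL4-UAS reporter units, then dosed with compound for 24 h. Total RNA was reverse-transcribed, reporter cDNA PCR-amplified and fluorescently labelled, and fragments resolved by capillary electrophoresis; induction was compared with DMSO.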
# [19] = ATG_Hpa5_TRANS: Attagene TRANS-FACTORIAL HepG2 Assay for human GAL4-Hpa5 Hepatocyte Transcription Factor Basal Promoter (AID 2282975; active = hit-call score of the fitted dose curve at least 0.9, where 1 is the maximum;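 note: hits are increases in reporter mRNA over DMSO baseline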); conditions: HepG2 Attagene GAL4-Hpa5 transcription reporter
# Method in brief: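 Gain-of-signal versus DMSO is fitted for reporter mRNA quantified by RT-PCR and capillary electrophoresis after 24 h exposure. This endpoint is an internal background marker in transiently transfected HepG2 cells carrying GAL4-UAS reporter units.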
# X-box-binding protein 1 (Homo sapiens), sequence (P17861 whole entry, looked up): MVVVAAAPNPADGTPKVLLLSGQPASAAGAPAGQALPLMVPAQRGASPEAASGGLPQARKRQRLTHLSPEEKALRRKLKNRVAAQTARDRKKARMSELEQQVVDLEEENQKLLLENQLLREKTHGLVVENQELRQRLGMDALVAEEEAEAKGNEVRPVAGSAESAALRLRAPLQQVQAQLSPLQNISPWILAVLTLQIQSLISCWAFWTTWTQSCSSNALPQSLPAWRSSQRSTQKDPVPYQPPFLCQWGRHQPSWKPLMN
# Paired box protein Pax-6 (Homo sapiens), sequence (P26367 whole entry, looked up): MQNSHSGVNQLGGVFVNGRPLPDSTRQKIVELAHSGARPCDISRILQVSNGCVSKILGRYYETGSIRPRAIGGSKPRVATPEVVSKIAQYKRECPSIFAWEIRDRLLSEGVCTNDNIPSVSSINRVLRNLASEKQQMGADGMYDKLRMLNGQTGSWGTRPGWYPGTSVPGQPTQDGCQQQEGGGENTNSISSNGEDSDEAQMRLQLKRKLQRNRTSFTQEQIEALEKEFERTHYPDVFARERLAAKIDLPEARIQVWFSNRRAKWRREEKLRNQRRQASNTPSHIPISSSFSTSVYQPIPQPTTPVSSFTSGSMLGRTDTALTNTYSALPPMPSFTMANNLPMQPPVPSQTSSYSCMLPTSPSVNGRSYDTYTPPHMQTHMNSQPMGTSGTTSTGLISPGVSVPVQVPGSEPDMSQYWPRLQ
# Transcription factor Sp1 (Homo sapiens), sequence (P08047 whole entry, looked up): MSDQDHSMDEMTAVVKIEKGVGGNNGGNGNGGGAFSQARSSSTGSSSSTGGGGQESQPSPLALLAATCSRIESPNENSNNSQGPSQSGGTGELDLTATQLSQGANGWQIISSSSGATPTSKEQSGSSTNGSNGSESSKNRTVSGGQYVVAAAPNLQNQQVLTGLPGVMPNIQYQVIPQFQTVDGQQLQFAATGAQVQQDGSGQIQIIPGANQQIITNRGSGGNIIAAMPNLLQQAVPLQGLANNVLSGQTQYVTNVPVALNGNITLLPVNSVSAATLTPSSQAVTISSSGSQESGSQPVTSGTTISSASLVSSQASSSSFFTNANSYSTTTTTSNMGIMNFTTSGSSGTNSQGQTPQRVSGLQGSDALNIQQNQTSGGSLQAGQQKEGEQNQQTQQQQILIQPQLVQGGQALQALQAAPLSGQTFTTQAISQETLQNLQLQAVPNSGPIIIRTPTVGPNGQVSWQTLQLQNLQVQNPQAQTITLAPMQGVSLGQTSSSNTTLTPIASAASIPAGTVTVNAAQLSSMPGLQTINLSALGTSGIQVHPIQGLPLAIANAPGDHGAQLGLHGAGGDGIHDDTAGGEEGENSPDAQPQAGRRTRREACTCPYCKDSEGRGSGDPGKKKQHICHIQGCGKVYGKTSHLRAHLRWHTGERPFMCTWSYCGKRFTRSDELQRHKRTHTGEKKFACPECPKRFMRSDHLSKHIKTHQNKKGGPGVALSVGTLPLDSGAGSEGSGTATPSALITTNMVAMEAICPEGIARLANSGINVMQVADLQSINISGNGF
# Signal transducer and activator of transcription 3 (Homo sapiens), sequence (P40763 whole entry, looked up): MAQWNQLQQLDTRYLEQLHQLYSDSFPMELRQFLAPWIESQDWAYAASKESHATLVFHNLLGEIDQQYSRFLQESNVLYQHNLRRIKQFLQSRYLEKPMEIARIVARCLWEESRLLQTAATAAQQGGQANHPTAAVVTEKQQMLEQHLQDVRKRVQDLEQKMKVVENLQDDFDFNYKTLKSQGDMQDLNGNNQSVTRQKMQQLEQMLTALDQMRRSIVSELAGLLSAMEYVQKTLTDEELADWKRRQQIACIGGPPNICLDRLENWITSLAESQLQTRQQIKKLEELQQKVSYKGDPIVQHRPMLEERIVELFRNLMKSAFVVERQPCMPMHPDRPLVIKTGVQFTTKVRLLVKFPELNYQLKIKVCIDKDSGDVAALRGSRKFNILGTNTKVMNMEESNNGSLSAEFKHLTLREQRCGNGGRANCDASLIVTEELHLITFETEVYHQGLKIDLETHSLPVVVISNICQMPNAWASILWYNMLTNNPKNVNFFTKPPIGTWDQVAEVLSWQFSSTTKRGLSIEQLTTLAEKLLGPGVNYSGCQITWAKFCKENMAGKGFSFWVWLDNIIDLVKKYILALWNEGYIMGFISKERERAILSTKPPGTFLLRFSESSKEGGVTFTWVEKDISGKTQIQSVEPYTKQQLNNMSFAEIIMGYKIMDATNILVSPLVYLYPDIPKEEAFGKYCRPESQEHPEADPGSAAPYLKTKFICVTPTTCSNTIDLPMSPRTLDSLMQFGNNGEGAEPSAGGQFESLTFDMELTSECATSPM
# Nuclear receptor subfamily 1 group I member 3 (Homo sapiens), sequence (Q14994 whole entry, looked up, the tested form may be a part): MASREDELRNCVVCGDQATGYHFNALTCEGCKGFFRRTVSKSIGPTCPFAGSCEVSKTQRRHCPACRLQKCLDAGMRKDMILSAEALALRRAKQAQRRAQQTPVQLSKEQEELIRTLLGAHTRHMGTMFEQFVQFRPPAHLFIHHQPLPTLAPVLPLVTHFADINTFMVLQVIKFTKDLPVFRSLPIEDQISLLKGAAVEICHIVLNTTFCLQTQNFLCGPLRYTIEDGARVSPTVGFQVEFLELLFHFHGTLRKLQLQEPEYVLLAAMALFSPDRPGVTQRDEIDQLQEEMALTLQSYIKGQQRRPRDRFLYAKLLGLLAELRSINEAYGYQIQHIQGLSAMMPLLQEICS
# Steroid hormone receptor ERR1 (Homo sapiens), sequence (P11474 whole entry, looked up, the tested form may be a part): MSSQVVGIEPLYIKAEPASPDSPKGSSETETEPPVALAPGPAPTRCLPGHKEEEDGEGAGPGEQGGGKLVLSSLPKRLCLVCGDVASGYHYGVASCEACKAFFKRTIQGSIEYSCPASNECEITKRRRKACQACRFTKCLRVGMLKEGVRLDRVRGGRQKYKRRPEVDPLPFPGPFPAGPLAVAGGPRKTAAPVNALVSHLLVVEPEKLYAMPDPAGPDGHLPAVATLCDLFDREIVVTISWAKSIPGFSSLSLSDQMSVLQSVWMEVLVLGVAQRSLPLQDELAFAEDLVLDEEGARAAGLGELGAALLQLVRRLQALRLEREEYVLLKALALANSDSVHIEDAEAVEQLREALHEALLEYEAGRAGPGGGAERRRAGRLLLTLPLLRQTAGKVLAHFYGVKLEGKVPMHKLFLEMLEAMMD
# Estrogen receptor (Homo sapiens), sequence (P03372 whole entry, looked up, the tested form may be a part): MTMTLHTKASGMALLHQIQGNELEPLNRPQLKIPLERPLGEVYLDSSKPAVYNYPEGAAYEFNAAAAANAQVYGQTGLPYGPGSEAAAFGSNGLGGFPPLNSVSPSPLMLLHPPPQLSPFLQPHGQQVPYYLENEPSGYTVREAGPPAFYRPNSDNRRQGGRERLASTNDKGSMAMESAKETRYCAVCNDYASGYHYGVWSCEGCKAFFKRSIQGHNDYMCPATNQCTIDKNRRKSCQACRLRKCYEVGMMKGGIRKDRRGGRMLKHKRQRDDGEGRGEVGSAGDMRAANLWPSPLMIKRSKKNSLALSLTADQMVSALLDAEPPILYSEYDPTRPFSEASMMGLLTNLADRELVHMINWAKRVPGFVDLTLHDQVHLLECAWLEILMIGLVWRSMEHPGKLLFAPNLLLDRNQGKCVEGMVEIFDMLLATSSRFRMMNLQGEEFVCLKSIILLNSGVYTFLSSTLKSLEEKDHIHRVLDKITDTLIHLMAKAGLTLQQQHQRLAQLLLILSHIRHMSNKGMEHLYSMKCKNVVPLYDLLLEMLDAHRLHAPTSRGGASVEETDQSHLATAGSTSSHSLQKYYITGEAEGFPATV
structure (smiles),measurement,setting,value
O=[N+]([O-])c1cc(C(F)(F)F)c(Cl)c([N+](=O)[O-])c1Nc1ncc(C(F)(F)F)cc1Cl,AC50,[1],6.88 µM (active)
same,outcome,[1],inactive
same,AC50,[2],2.84 µM (active) and 1.27 µM (active)
same,AC50,[3],14.6 µM (active)
same,outcome,[3],inactive
same,outcome,[4],inactive
same,outcome,[5],inactive
same,outcome,[6],inactive
same,AC50,[7],19.1 µM (active)
same,outcome,[7],inactive
same,AC50,[8],15.4 µM (active)
same,outcome,[8],inactive
same,outcome,[9],inactive
same,AC50,[10],2.2 µM (active)
same,outcome,[10],inactive
same,outcome,[11],inactive
same,outcome,[12],inactive
same,outcome,[13],inactive
same,outcome,[14],inactive
same,outcome,[15],inactive
CCOP(=O)(OCC)Oc1cc(C)nc(C(C)C)n1,outcome,[1],inactive
same,outcome,[2],inactive
same,outcome,[3],inactive
same,outcome,[4],inactive
same,outcome,[5],inactive
same,outcome,[6],inactive
same,outcome,[16],inactive
same,outcome,[7],inactive
same,outcome,[8],inactive
same,outcome,[9],inactive
same,outcome,[10],inactive
same,outcome,[14],inactive
CCOP(=S)(OCC)OC(Cl)C(Cl)(Cl)Cl (stereo not given),outcome,[1],inactive
same,AC50,[2],35.6 µM (active)
same,outcome,[3],inactive
same,outcome,[4],inactive
same,outcome,[5],inactive
same,outcome,[6],inactive
same,outcome,[7],inactive
same,outcome,[8],inactive
same,outcome,[17],inactive
same,outcome,[9],inactive
same,outcome,[10],inactive
same,AC50,[11],50 µM (active)
same,outcome,[12],inactive
same,outcome,[14],inactive
COP(=O)(NC(C)=O)SC (stereo not given),outcome,[1],inactive
same,AC50,[2],30.5 µM (active)
same,outcome,[3],inactive
same,outcome,[4],inactive
same,outcome,[5],inactive
same,outcome,[6],inactive
same,outcome,[7],inactive
same,outcome,[8],inactive
same,outcome,[17],inactive
same,outcome,[9],inactive
same,outcome,[10],inactive
same,outcome,[11],inactive
same,outcome,[12],inactive
same,outcome,[14],inactive
COP(=O)(OC)C(O)C(Cl)(Cl)Cl (stereo not given),outcome,[1],inactive
same,AC50,[2],16.1 µM (active)
same,AC50,[3],41.5 µM (active)
same,outcome,[4],inactive
same,outcome,[5],inactive
same,outcome,[6],inactive
same,outcome,[16],inactive
same,outcome,[7],inactive
same,outcome,[8],inactive
same,outcome,[17],inactive
same,outcome,[9],inactive
same,outcome,[10],inactive
same,AC50,[11],50 µM (active)
same,outcome,[12],inactive
same,outcome,[18],inactive
same,AC50,[14],39.7 µM (active)
same,outcome,[15],inactive
same,outcome,[19],inactive
CC(C1CC1)C(O)(Cn1cncn1)c1ccc(Cl)cc1 (stereo not given),outcome,[1],inactive
same,AC50,[2],24.8 µM (active)
same,outcome,[3],inactive
same,outcome,[4],inactive
same,outcome,[5],inactive
same,outcome,[6],inactive
same,outcome,[16],inactive
same,outcome,[7],inactive
same,outcome,[8],inactive
same,outcome,[17],inactive
same,outcome,[9],inactive
same,outcome,[10],inactive
same,outcome,[11],inactive
same,outcome,[14],inactive
same,outcome,[15],inactive
CN(C)NC(=O)CCC(=O)O,outcome,[1],inactive
same,outcome,[2],inactive
same,outcome,[3],inactive
same,outcome,[4],inactive
same,outcome,[5],inactive
same,outcome,[6],inactive
same,outcome,[16],inactive
same,outcome,[7],inactive
same,outcome,[8],inactive
same,outcome,[9],inactive
same,outcome,[10],inactive
same,outcome,[11],inactive
same,outcome,[18],inactive
same,outcome,[14],inactive
CC1=NNC(=O)N(/N=C/c2cccnc2)C1,outcome,[1],inactive
same,outcome,[2],inactive
same,outcome,[3],inactive
same,outcome,[4],inactive
same,outcome,[5],inactive
same,outcome,[6],inactive
same,outcome,[7],inactive
same,outcome,[8],inactive
same,outcome,[17],inactive
same,outcome,[9],inactive
same,outcome,[10],inactive
same,outcome,[11],inactive
same,outcome,[14],inactive

# Reference: PubChem BioAssay (EPA / NIEHS)
